Values joined by “and” are separate entries in the source; they are usually repeats but may differ in a detail not shown here. Equal entries are not always repeated. Entries with a potency or affinity are not part of this list.
Test system: Klebsiella pneumoniae
Details: Concentration 32 ug.mL-1; ASSAY_TEST Inhibition of Bacterial Growth; detection method Absorption (OD600); MEDIA CAMHB; plate type 384well; NBS; CORNING #3640; time 18 hr

Row | SMILES | Inhibition [%]
1 | C=C1CC(C(=O)OC)(C(=O)OC)C[C@@H]1[C@H](c1ccccc1)n1ccc2ccc(Cl)cc21 | 17.79
2 | C=C1CC(C(=O)OC)(C(=O)OC)C[C@@H]1[C@H](c1ccccc1)n1ccc2ccccc21 | 21.67
3 | C=C1CC(C(=O)OC)(C(=O)OC)C[C@@H]1[C@@H](NS(=O)(=O)c1ccc(C)cc1)c1ccccc1 | 18.19
4 | C=C1CC2(COC(C)(C)OC2)C[C@@H]1[C@@H](Nc1ccc(Br)cc1)c1ccccc1 | 31.4
5 | C[C@]12CC[C@@](c3ccc4ccccc4c3)(O1)[C@H]1C=C[C@H](OC(=O)c3ccccc3)[C@H]12 | 30.93
6 | C=C1CC(COC)(COC)C[C@@H]1[C@@H](Nc1ccc(Br)cc1)c1ccccc1 | 12.17
7 | C[C@]12CC[C@@](C3CCCC3)(O1)[C@H]1C=C[C@H](OC(=O)c3ccccc3)[C@H]12 | 19.59
8 | C=C1CC(COCc2ccc(OC)cc2)(COCc2ccc(OC)cc2)C[C@@H]1[C@@H](Nc1ccc(Br)cc1)c1ccccc1 | 3.98
9 | C[C@]12CC[C@@H](O1)[C@H]1C=C[C@H](OC(=O)c3ccccc3)[C@H]12 | 19.45
10 | C[C@@H]1CC(=O)C=C2C(=O)[C@@H]3[C@@H](C3(C)C)[C@]21C | 18.57
11 | C[C@]12CC[C@@](C)(O1)[C@H]1C=C[C@H](OC(=O)c3ccccc3)[C@H]12 | 15.14

Test system: Candida albicans
Details: 32 ug/mL

Row | SMILES | Inhibition
12 | C=C1CC(C(=O)OC)(C(=O)OC)C[C@@H]1[C@H](c1ccccc1)n1ccc2ccc(Cl)cc21 | 3.75%
13 | C=C1CC(C(=O)OC)(C(=O)OC)C[C@@H]1[C@H](c1ccccc1)n1ccc2ccccc21 | -0.58%
14 | C=C1CC(C(=O)OC)(C(=O)OC)C[C@@H]1[C@@H](NS(=O)(=O)c1ccc(C)cc1)c1ccccc1 | 0.13%
15 | C=C1CC2(COC(C)(C)OC2)C[C@@H]1[C@@H](Nc1ccc(Br)cc1)c1ccccc1 | 6.45%
16 | C[C@]12CC[C@@](c3ccc(C(F)(F)F)cc3)(O1)[C@H]1C=C[C@H](OC(=O)c3ccccc3)[C@H]12 | -0.5% and 4.46%
17 | C[C@]12CC[C@@](c3ccc4ccccc4c3)(O1)[C@H]1C=C[C@H](OC(=O)c3ccccc3)[C@H]12 | 2.97%
18 | C=C1CC(COC)(COC)C[C@@H]1[C@@H](Nc1ccc(Br)cc1)c1ccccc1 | 5.3%
19 | C[C@]12CC[C@@](C3CCCC3)(O1)[C@H]1C=C[C@H](OC(=O)c3ccccc3)[C@H]12 | 4.96%
20 | C[C@]12CC[C@@](C3CC3)(O1)[C@H]1C=C[C@H](OC(=O)c3ccccc3)[C@H]12 | 3.68% and 4.72%
21 | C=C1CC(COCc2ccc(OC)cc2)(COCc2ccc(OC)cc2)C[C@@H]1[C@@H](Nc1ccc(Br)cc1)c1ccccc1 | -6.97%
22 | C[C@]12CC[C@@H](O1)[C@H]1C=C[C@H](OC(=O)c3ccccc3)[C@H]12 | 6.1%
23 | C[C@@H]1CC(=O)C=C2C(=O)[C@@H]3[C@@H](C3(C)C)[C@]21C | -0.58%
24 | C[C@]12CC[C@@](c3ccccc3)(O1)[C@H]1C=C[C@H](OC(=O)c3ccccc3)[C@H]12 | -1.59% and 4.39%
25 | C[C@]12CC[C@@](C)(O1)[C@H]1C=C[C@H](OC(=O)c3ccccc3)[C@H]12 | 5.91%

Test system: Cryptococcus neoformans
Details: Concentration 32 ug.mL-1; ASSAY_TEST Inhibition of Fungal Growth; detection method Resazurin; Absorption (OD600-OD570); plate type 384well; NBS; CORNING #3640

Row | SMILES | Inhibition [%]
26 | C=C1CC(C(=O)OC)(C(=O)OC)C[C@@H]1[C@H](c1ccccc1)n1ccc2ccc(Cl)cc21 | -67.72
27 | C=C1CC(C(=O)OC)(C(=O)OC)C[C@@H]1[C@H](c1ccccc1)n1ccc2ccccc21 | -68.85
28 | C=C1CC(C(=O)OC)(C(=O)OC)C[C@@H]1[C@@H](NS(=O)(=O)c1ccc(C)cc1)c1ccccc1 | -29.89
29 | C=C1CC2(COC(C)(C)OC2)C[C@@H]1[C@@H](Nc1ccc(Br)cc1)c1ccccc1 | -62.96
30 | C[C@]12CC[C@@](c3ccc4ccccc4c3)(O1)[C@H]1C=C[C@H](OC(=O)c3ccccc3)[C@H]12 | -55.94
31 | C=C1CC(COC)(COC)C[C@@H]1[C@@H](Nc1ccc(Br)cc1)c1ccccc1 | -62.06
32 | C[C@]12CC[C@@](C3CCCC3)(O1)[C@H]1C=C[C@H](OC(=O)c3ccccc3)[C@H]12 | -56.17
33 | C=C1CC(COCc2ccc(OC)cc2)(COCc2ccc(OC)cc2)C[C@@H]1[C@@H](Nc1ccc(Br)cc1)c1ccccc1 | -42.12
34 | C[C@]12CC[C@@H](O1)[C@H]1C=C[C@H](OC(=O)c3ccccc3)[C@H]12 | -82.89
35 | C[C@@H]1CC(=O)C=C2C(=O)[C@@H]3[C@@H](C3(C)C)[C@]21C | -14.72
36 | C[C@]12CC[C@@](C)(O1)[C@H]1C=C[C@H](OC(=O)c3ccccc3)[C@H]12 | -25.36

— ChEMBL document CHEMBL4513151, “CO-ADD screening of Institut Català d'Investigació Química (Spain) compounds”
